Active and inactive are the calls of the source.
Experiments:
[1] = tested on: Plasmodium falciparum Sir2 (PF13_0152, Sir2A); experiment: pfSir2 binders on small-molecule microarrays, primary screen, biochemical, small-molecule microarray, 635 nm fluorescence (AID 1098); details: small-molecule microarray binding, fluorescence 635 nm; higher = more signal;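 further: score merges spot fluorescence intensity with its signal-to-noise ratio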
[2] = small-molecule microarray binders of probe aDKK1, primary screen, biochemical, biotinylated probe, 635/667 nm fluorescence (AID 1099); details: higher = more signal;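 further: score merges 667nm spot fluorescence with signal to noise across triplicate slides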
[3] = small-molecule microarray binders of probe aCHRDL2, primary screen, biochemical, biotinylated probe, 635/667 nm fluorescence (AID 1100); details: higher = more signal
[4] = splicing luciferase reporter signal modulators, primary screen, spliceosome inhibition project, cell-based, HEK293, splice +/- reporter (AID 1101); details: luminescence, 24 h, higher = more signal, called active from +8 up or from −8 down;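 further: HEK293 cells carrying a splicing-competent luciferase reporter gene; test concentration not given here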
[5] = biological target: Fibroblast growth factor 10 (Homo sapiens) (UniProt O15520); experiment: FGF10 binders on small-molecule microarrays, primary screen, biochemical, small-molecule microarray, 635 nm fluorescence (AID 1102); details: FGF10 binding, fluorescence 635 nm, higher = more signal
[6] = tested on: glycogen synthase kinase-3 (GSK3A per assay name; protocol says GSK3B); experiment: GSK3 binders on small-molecule microarrays, primary screen, biochemical, small-molecule microarray, 635 nm fluorescence, GSK3A (AID 1103); details: small-molecule microarray binding, fluorescence 635 nm; higher = more signal; further: the record names both GSK3A and GSK3B
[7] = biological target: Epidermal growth factor receptor (Homo sapiens) (UniProt P00533); experiment: EGFR binders on small-molecule microarrays, primary screen, biochemical, small-molecule microarray, 635 nm fluorescence (AID 1104); details: EGFR binding, higher = more signal;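 further: score merges 667 nm emission intensity with spot signal to noise over triplicate slides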
[8] = biological target: Follistatin-related protein 3 (Homo sapiens) (UniProt O95633); experiment: FSTL3 binders on small-molecule microarrays, primary screen, biochemical, small-molecule microarray, 635 nm fluorescence (AID 1105); details: FSTL3 binding, higher = more signal;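 further: score merges emission near 667 nm and signal to noise per printed spot across three slides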
[9] = biological target: Dickkopf-related protein 1 (Homo sapiens) (UniProt O94907); experiment: DKK1 binders on small-molecule microarrays, primary screen, biochemical, small-molecule microarray, 635 nm fluorescence scan (AID 1106); details: DKK1 binding, higher = more signal;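 further: score merges emission near 667 nm with signal to noise over three replicate slides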
[10] = tested on: Inhibin beta A chain (activin A); experiment: INHBA (activin A) binders on microarrays, primary screen, biochemical, small-molecule microarray, 635 nm fluorescence scan (AID 1107); details: small-molecule microarray binding, higher = more signal;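 further: mouse activin A protein probed at 4.33 µg/mL on printed slides; score merges bound-protein fluorescence near 667 nm with spot signal-to-noise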
[11] = tested on: Human papillomavirus type 1a protein E7 (residues 44-93); experiment: HPV1a E7 fragment binders on microarrays, primary screen, biochemical, small-molecule microarray, residues 44-93, 635 nm fluorescence (AID 1108); details: small-molecule microarray binding, fluorescence 635 nm; higher = more signal;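 further: E7 fragment applied at 1 µg/mL in TBST for 1 h at 4 C; score combines spot fluorescence with its signal to noise ratio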
[12] = modulators of HCV replicon luciferase signal, primary screen, HCV replication inhibitor project, Huh7 cells, luciferase reporter (AID 1109); details: 48 h, higher = more signal;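 further: huh7 hepatoma cells harbouring a luciferase neomycin HCV replicon reporter; luciferase luminescence as measure of HCV replicon replication; test concentration not given here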
[13] = biological target: Left-right determination factor 2 (Homo sapiens) (UniProt O00292); experiment: LEFTY2 binders on small-molecule microarrays, primary screen, biochemical, small-molecule microarray, 635 nm fluorescence scan (AID 1110); details: LEFTY2 binding, higher = more signal
[14] = biological target: Calmodulin-1 (Homo sapiens) (UniProt P0DP23); experiment: CALM1 binders on microarrays, EGTA buffer, profiling panel, biochemical, small-molecule microarray, Cy5-labelled CALM1 (AID 1111); details: Cy5-CALM1 binding fluorescence, higher = more signal;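 further: labelled calmodulin applied in Tris saline Tween buffer holding calcium plus EGTA and DTT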
[15] = biological target: Calmodulin-1 (Homo sapiens) (UniProt P0DP23); experiment: calcium-bound CALM1 binders on microarrays, profiling panel, artefact control for SMM control-protein annotation, biochemical, small-molecule microarray, Cy5-labelled CALM1, plus calcium (AID 1112); details: Cy5-CALM1 binding fluorescence, higher = more signal;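 further: score merges spot fluorescence with signal to noise from triplicate slides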
[16] = small-molecule microarray binders of probe aWnt5a, primary screen, biochemical, biotinylated probe, 635/667 nm fluorescence (AID 1113); details: higher = more signal;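 further: score merges 667 nm fluorescence intensity with signal-to-noise per printed feature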
[17] = small-molecule microarray binders of probe aShh, primary screen, biochemical, biotinylated probe, 635/667 nm fluorescence (AID 1114); details: higher = more signal;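 further: probe is biotin-labelled aShh protein from a stem cell growth factor screen; measures binding of labelled protein to compounds printed on the slide; score merges feature fluorescence at 667 nm with signal-to-noise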
[18] = small-molecule microarray binders of probe aNog, primary screen, biochemical, biotinylated probe, 635/667 nm fluorescence (AID 1115); details: higher = more signal;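 further: probe is biotinylated aNog protein used at 0.15 µg/mL for 1 h at 4 C; z-score combines 667 nm fluorescence of each spot with its signal to noise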
[19] = biological target: Torsin-1A-interacting protein 1 (Homo sapiens) (UniProt Q5JTV8); experiment: LAP1 binders from COS7 cell lysate, primary screen, small-molecule microarray, 635/667 nm fluorescence (AID 1116); details: COS7-hLAP1 lysate binding, 635 nm fluorescence, higher = more signal
[20] = biological target: Alpha-bungarotoxin (Bungarus multicinctus) (UniProt P60615); experiment: alpha-bungarotoxin binders on microarray, profiling panel, artefact control for SMM control protein annotation, biochemical, small-molecule microarray, Alexa647 label, 635/667 nm fluorescence (AID 1117); details: alpha-BTX-A647 binding fluorescence, higher = more signal
Chain of Alpha-bungarotoxin (Bungarus multicinctus) (P60615 whole entry, looked up): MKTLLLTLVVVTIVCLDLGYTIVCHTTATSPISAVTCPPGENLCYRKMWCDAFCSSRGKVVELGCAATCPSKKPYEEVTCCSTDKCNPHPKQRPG

Chain of Epidermal growth factor receptor (Homo sapiens) (P00533 whole entry, looked up): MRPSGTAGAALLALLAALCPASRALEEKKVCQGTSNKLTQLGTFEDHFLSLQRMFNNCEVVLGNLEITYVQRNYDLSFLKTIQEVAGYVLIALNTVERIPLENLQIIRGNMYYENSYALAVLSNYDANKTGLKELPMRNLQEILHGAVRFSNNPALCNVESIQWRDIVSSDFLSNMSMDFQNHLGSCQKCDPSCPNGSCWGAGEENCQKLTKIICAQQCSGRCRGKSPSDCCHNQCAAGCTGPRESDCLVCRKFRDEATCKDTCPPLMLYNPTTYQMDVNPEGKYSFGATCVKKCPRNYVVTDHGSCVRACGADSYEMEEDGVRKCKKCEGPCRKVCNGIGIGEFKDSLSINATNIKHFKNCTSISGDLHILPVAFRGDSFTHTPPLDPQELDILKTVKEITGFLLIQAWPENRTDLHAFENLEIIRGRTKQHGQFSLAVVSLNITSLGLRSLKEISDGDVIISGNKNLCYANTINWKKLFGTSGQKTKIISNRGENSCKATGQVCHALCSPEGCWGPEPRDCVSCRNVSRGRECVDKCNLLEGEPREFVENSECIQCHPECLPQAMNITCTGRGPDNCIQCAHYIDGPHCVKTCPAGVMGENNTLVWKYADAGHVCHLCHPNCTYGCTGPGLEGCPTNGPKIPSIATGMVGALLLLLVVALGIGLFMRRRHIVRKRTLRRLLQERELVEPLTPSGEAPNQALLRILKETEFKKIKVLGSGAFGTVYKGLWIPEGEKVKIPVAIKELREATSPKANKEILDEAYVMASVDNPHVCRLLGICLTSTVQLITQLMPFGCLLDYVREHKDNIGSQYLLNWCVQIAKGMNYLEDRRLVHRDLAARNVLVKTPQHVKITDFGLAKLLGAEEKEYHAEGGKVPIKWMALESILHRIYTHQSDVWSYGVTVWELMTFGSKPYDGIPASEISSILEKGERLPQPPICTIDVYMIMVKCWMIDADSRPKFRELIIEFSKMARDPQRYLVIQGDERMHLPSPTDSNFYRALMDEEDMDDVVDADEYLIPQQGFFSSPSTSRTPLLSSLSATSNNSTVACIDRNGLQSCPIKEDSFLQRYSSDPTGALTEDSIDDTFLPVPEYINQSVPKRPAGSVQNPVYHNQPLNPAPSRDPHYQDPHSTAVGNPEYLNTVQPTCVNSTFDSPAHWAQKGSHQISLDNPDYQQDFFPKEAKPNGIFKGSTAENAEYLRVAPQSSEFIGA
Chain of Fibroblast growth factor 10 (Homo sapiens) (O15520 whole entry, looked up): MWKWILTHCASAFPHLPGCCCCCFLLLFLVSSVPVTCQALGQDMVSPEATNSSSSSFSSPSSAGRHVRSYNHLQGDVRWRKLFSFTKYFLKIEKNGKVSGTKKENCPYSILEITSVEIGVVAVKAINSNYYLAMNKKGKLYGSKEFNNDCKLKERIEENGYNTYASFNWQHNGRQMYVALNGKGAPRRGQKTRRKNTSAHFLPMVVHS
Chain of Follistatin-related protein 3 (Homo sapiens) (O95633 whole entry, looked up): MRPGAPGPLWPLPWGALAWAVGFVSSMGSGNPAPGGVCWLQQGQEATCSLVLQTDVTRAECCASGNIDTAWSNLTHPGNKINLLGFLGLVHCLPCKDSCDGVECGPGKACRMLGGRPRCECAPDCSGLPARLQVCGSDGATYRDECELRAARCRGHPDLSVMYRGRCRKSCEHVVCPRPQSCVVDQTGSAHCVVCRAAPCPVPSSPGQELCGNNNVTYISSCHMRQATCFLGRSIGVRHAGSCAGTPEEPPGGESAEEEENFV
Chain of Left-right determination factor 2 (Homo sapiens) (O00292 whole entry, looked up): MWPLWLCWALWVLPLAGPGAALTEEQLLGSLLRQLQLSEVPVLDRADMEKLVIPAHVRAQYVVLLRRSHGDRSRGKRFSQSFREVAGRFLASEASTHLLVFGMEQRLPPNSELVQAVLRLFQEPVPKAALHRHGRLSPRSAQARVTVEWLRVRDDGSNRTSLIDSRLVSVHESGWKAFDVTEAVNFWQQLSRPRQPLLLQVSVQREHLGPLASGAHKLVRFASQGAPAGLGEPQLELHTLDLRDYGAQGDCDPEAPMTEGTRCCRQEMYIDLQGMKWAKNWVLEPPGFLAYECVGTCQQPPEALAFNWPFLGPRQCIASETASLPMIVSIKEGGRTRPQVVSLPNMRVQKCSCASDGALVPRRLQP
Chain of Torsin-1A-interacting protein 1 (Homo sapiens) (Q5JTV8 whole entry, looked up): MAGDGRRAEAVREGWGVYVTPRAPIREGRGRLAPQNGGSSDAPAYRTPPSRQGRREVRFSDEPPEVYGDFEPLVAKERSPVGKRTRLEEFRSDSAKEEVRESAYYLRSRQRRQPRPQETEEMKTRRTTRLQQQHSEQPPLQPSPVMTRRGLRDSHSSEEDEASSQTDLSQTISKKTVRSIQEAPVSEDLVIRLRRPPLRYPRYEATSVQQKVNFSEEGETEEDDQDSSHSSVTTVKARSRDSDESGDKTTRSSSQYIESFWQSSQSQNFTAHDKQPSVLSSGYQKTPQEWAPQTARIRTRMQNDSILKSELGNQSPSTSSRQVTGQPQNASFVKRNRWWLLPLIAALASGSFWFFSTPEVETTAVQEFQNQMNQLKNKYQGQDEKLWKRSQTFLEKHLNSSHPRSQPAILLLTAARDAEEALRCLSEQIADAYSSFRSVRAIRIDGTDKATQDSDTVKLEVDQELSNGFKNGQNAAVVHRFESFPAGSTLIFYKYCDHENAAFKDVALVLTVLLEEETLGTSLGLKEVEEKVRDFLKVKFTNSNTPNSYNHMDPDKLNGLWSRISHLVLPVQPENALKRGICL
Chain of Dickkopf-related protein 1 (Homo sapiens) (O94907 whole entry, looked up): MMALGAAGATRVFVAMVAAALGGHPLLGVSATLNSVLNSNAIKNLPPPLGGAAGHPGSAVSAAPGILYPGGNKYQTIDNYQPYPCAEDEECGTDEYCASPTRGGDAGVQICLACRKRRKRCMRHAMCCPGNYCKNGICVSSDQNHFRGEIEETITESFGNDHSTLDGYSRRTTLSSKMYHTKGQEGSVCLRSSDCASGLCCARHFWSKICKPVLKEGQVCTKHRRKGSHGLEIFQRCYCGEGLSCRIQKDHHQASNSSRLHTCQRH

Compound	composite z-score [1]	composite z-score [2]	composite z-score [3]	z-score [4]	composite z-score [5]	composite z-score [6]	composite z-score [7]	composite z-score [8]	composite z-score [9]	composite z-score [10]	composite z-score [11]	z-score [12]	composite z-score [13]	composite z-score [14]	composite z-score [15]	composite z-score [16]	composite z-score [17]	composite z-score [18]	composite z-score [19]	composite z-score [20]
CC(C)=NOC[C@@H](O)[C@H]1O[C@@H]2OC(C)(C)O[C@@H]2[C@H]1O	0.231	-0.0464	-0.364	0.211 (inactive)	0.392	0.892	0.487	0.434	0.58	0.5	0.855	0.674	0.989	0.0985	-0.29	0.163	0.0952	-0.191	0.243	0.154
CC(C)CON=C1C[C@@H](O)[C@@H](O)[C@@H]2[C@@H]3C(=O)N(Cc4ccc5c(c4)OCO5)C(=O)[C@@H]3CC[C@@H]12	0.409	-0.218	-0.208	0.0483 (inactive)	0.0677	-0.315	-0.203	-0.0661	-0.337	-0.0043	0.44	0.081	-0.119	0.349	-0.311	-0.0279	-0.0769	-0.103	0.086	0.748
CCc1cc2c(nc1CC)CCN(CCC(C)=NO[C@@H]1O[C@H](COC(C)=O)[C@@H](OC(C)=O)[C@H](OC(C)=O)[C@H]1OC(C)=O)C2	0.8	-0.0154	-0.82	-0.763 (inactive)	1.14	0.642	0.905	1.32	1.32	0.703	1.31	-0.998	1.3	-0.199	-0.502	0.0251	-0.291	-0.152	2.85	1.01
CC#CCOCCC=C1c2ccccc2[C@@H](OC)[C@@H]1C	0.183	-0.168	-0.42	0.478 (inactive)	0.593	-0.406	0.0594	0.449	0.487	-2.36	-1.14	-0.692	0.0778	-1.06	-1.18	-0.0977	-0.138	-0.209	0.139	-0.0725
CCOC(=O)[C@H](CC(C)C)NC(=O)CCC1CC(OC(=O)NCCc2ccc(F)cc2)CC2(CCCC(COC(=O)NCc3cccc(C(F)(F)F)c3)O2)O1 (stereo not given in full)	0.581	-0.211	-0.51	0.478 (inactive)	1.39	0.733	0.29	0.814	0.532	-0.257	1.38	-0.0709	0.605	-0.134	-0.448	-0.129	-0.154	0.28	0.274	0.342
CC(CCN1CCCc2nc(C)c(C)cc21)=NOC[C@@H](C)[C@H](OCc1ccccc1)C(C)C	-0.438	-0.359	-0.623	-0.81 (inactive)	-0.569	-0.715	-0.771	-0.413	-0.265	0.356	-1.39	-0.148	-0.196	-1	-0.387	-0.0685	-0.138	-0.255	-0.187	-1.1
CO[C@@H]1COC(=O)CC=C[C@H](C)[C@H](OC)COC(=O)[C@@H]2CCCN2C(=O)CC=C[C@H]1C	0.811	-0.48	-1.38	-0.127 (inactive)	0.487	0.562	1.15	1.25	1.52	1.14	-0.496	-0.733	1.31	-0.86	-1.38	-0.113	0.0328	-0.195	-0.041	-0.324
CC(CCC(=O)OC[C@H]1O[C@H](C#Cc2ccccc2)C=C[C@@H]1Oc1ccc(C)cc1)=NOC(C)CN1CCCc2nc(C)c(C)cc21 (stereo not given in full)	0.839	-0.143	-0.35	0.00662 (inactive)	0.732	0.727	0.335	0.694	0.397	0.531	1.21	-0.456	0.447	0.687	-0.0954	-0.0944	-0.0146	0.125	0.132	0.898
C[C@@H]1CC[C@H]2C(=O)O[C@@H](COc3ccc(C(C)(C)C)cc3)CN2[C@H]1c1ccc(Br)cc1	0.418	-0.251	-0.427	0.0739 (inactive)	0.0543	0.158	-0.0032	0.0224	0.191	0.0996	0.269	-0.157	0.193	-0.543	-0.229	-0.0704	-0.214	0.0762	0.0021	0.315
CCN1C(=O)[C@H]2[C@H]3[C@H](O)[C@H](O)CC(=NOCC=C(C)CCC=C(C)C)[C@@H]3CC[C@H]2C1=O	0.882	-0.214	-0.717	0.486 (inactive)	1.21	0.938	1.53	0.972	1.16	1.18	0.57	-0.44	1.29	-1.09	-0.347	-0.087	-0.282	-0.158	0.0411	0.791
O=C1CCCC=C1C(O)C1CCCCC1 (stereo not given)	-0.895	-0.214	-0.476	0.301 (inactive)	0.42	-0.0973	0.309	0.324	0.165	0.615	-0.64	0.108	-0.0231	-0.583	-0.389	0.0088	-0.186	-0.134	-0.207	-0.268
CC(=O)OC[C@H]1O[C@@H](ON=C(C)CCN2CCCCc3nc(C)c(C)cc32)[C@H](OC(C)=O)[C@@H](OC(C)=O)[C@@H]1OC(C)=O	0.834	-0.208	-0.664	-1.29 (inactive)	1.23	1.19	1.11	1.28	1.39	0.328	1.16	-0.997	0.962	-0.336	-0.767	-0.0337	0.0121	-0.0129	0.479	-0.546
